Compound activity as filed in PubChem.
Only some compounds are listed: those with a hit (about 3.6% of all), similar ones and a draw of the others.
Abeta rescue = qHTS for compounds that reverse cellular toxicity of Amyloid beta (A-beta) peptide in yeast: Primary Screen; yeast expressing A-beta42, growth rescue, OD600, 48 h; response scale: 0% DMSO, 100% iron-clioquinol control; Potency, µM (titrated, usually from 46.1 µM), hits mostly activators; actives 0.063% (n = 410,000); note: nearly all actives have a fitted effect of over 55% in size
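Yeast growth medium received pinned compounds, then yeast cells expressing toxic A-beta were added; plates incubated at 30 C for 48 hr. Growth read as absorbance at 600 nm, normalized to DMSO and equimolar FeCl3 plus clioquinol controls.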
ClpP mod = qHTS Assay for Activators of ClpP; actives 1.9% (n = 340,000); Potency, µM (doses to about 57.5 µM), for the others: top-dose activity change, negative = active; purified B. subtilis ClpP, FRET peptide cleavage, 20 min; active = well fitted falling curve with a large enough effect; inconclusive = small, poorly fitted or top-dose-only effect; inactive = no such curve, though single readings can be large or run the other way; note: the source files actives as falling curves though it sought activators and does not explain the sign; nearly all actives have a fitted effect of over 65% in size
Target sequence (P80244 whole entry, looked up): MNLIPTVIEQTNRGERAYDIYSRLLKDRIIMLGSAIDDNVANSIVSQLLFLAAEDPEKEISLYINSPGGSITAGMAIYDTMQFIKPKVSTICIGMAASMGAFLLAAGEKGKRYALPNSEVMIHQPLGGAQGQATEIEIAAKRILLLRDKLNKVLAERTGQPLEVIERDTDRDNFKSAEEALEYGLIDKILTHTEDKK
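FRET quenching reversal measured ClpP activation: 10 microg/mL B. subtilis ClpP at pH 8 with the FRET-FV decapeptide, read at 430 nm after 320 nm excitation. The 20-min minus 0-min signal was scaled between DMSO/no-enzyme wells and ADEP (5.8 microM final).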
aSyn rescue = qHTS of alpha-syn Inhibitors; Yeast expressing alpha-synuclein, growth rescue, BacTiter-Glo, 24 h; Potency, µM (top dose mostly 46.1 µM), inactives show at the highest dose growth rescue (activation), most hits filed as activators; actives 0.14% (n = 370,000); AID 652106, 2013; note: % of control where 0% means no effect; nearly all actives have a fitted effect of over 65% in size
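Rescue of yeast growth: cells expressing toxic alpha-synuclein, induced in galactose at OD600 0.02, incubated with compound 24 h at 30 C. ATP luminescence quantified growth; inhibitors of toxicity appear as activators.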
FUS yeast rescue = qHTS for Suppressors of FUS Proteinopathy: Primary screen using FUS-linked yeast assay; Potency, µM (titrated, usually from 76.6 µM), actives largely listed as activators; AID 1347120, 2019; actives 0.24% (n = 390,000); S. cerevisiae FUS-expressing, growth rescue, OD600, 24 h;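 note: plate controls were DMSO vehicle for no effect and reference control for full effect; nearly all actives have a fitted effect of over 55% in size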
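Toxicity suppression screen in FUS-yeast. Cells induced with 2% galactose, starting OD 0.005, treated 24hr at 30C with compounds at multiple final concentrations; growth by OD600.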
TDP43 rescue = qHTS of TDP-43 Inhibitors; TDP-43 expressing yeast growth rescue, BacTiter-Glo, 24 h; Potency, µM (top dose mostly 46.1 µM), for the others: at the highest dose growth rescue (activation), usual class: activators; actives 1.8% (n = 410,000); note: % of control where 0% means no effect; nearly all actives have a fitted effect of over 50% in size
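Luminescence from BacTiter-Glo reports growth of TDP-43-expressing yeast after 24 hr at 30 deg C with compound. Cells were raffinose-pregrown to mid-log, then seeded in galactose medium at OD600=0.02.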
Mm-Cpn inhibitor = Inhibitors of TCP-1 ring complex (TRiC) of Methanococcus maripaludis (MmCpn): qHTS; Chaperonin Mm-Cpn (Methanococcus maripaludis); purified Mm-Cpn ATPase, ADP Transcreener TR-FRET; Potency, µM (titrated, usually from 76.9 µM), without a hit: at the highest dose activity, negative = inhibition, most hits filed as inhibitors; actives 0.031% (n = 330,000); AID 504842, 2011; note: % is set by controls: 0 for no effect and ±100 for the full control effect; nearly all actives have a fitted effect of over 80% in size
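TR-FRET (320 nm excitation; 590 and 665 nm emission) reports ADP made from 10 uM ATP by 25 nM enzyme; compounds were preincubated 10 min, reaction run 30 min, both at 37°C.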
Numbers without * were called inactive; i = inactive; ? = inconclusive; / = no result given; [ ] = remark or other dose. Unless noted, calls come from the whole dose curve; as a rule, active = well fitted curve in the direction sought with a large enough effect; inconclusive = small, poorly fitted or top-dose-only effect, or another doubt; inactive = no such curve, though single readings can be large; an effect the other way counts as inactive or inconclusive. Potency is the fitted concentration of half-maximal effect.

SMILES | Abeta rescue | ClpP mod | aSyn rescue | FUS yeast rescue | TDP43 rescue | Mm-Cpn inhibitor
Cc1ccc(C2CC(c3cccs3)=NN2C(=O)CSC2=NCCS2)cc1 (stereo not given) | i | 4% | 10% | i | ? | -8%
CC1C2CCC(C2)C1OC(=O)c1ccccc1C(=O)O (stereo not given) | i | 0% | 13% | i | 5% | /
NC(=O)C1CCN(c2nc(-c3ccc([N+](=O)[O-])cc3)cs2)CC1 | / | / | / | / | / | 2%
CN1CCN(S(=O)(=O)c2ccc(NC(=O)c3cccs3)cc2)CC1 | i | -1% | 2% | i | 3% | /
CCn1cc(S(=O)(=O)c2ccc(C)cc2)c(=O)c2cc(OC)ccc21 | i | 4% | -6% | i | 0% | 2%
Cc1ccc(C)c(OCCC(=O)Nc2cccc(S(=O)(=O)NC3=NCCCCC3)c2)c1 | i | -3% | 0%[1.84 µM] | ? | -8% | 1%
CCC(c1nnnn1-c1ccc2c(c1)OCCO2)N1CCN(c2ccc(F)cc2)CC1 (stereo not given) | i | -2% | 10% | i | 0% | /
Cc1cccc(COCC(Cc2ccccc2)N2CCN(C(=O)c3cccc(Cl)c3)CCC2=O)c1 (stereo not given) | i | -6% | ? | ? | 20% | -2%
Cc1ccc(S(=O)(=O)C(CNC(=O)COc2ccccc2)c2cccs2)cc1 (stereo not given) | i | 0% | / | i | 0% | /
CCCC1CCC2(CC1)CCC2OC(=O)Nc1cc(C)cc(C)c1 (stereo not given) | / | / | / | i | / | /
Cc1ccc(-c2ccc(CCC(=O)O)o2)cc1 | i | 16µM* | 23% | i | ? | 1%
Cc1ccc(-n2c(=O)c3c(c4cc(C)ccc4n3C)n(Cc3ccc(F)cc3)c2=O)cc1 | i | ? | / | i | -13% | /
COc1ccccc1OCCN1CSC(=S)N(C)C1 | i | 1% | -67% | i | 20µM* | 0%
COc1ccc(C(=O)N2CCC(c3nc4ccccc4s3)CC2)cc1Cl | i | -1% | / | i | ? | /
N#CCCN1CCN(C(=S)c2ccc(-c3ccc(Cl)cc3)o2)CC1 | i | -1% | 7% | i | 13µM* | ?
CCc1ccc(-c2nc(SCC(=O)NCC3CCCO3)c(-c3ccc(C)cc3)[nH]2)cc1 (stereo not given) | i | 32µM* | / | i | 20% | /
Cc1ccc2ncnc(-c3ccccc3)c2c1 | i | -1% | 5% | i | 0% | 0%
Nc1ccccc1C#Cc1ccccc1 | i | 4% | -3% | i | 20% | 0%
CCCOc1ccc(C(=O)NCC(c2ccc(OC)cc2)N2CCCCC2)cc1 (stereo not given) | i | -2% | / | i | 4% | /
COc1ccc2oc(C(=O)OCc3nnc(-c4ccccc4)o3)c(C)c2c1 | i | 25µM* | -2% | i | -7% | -2%
CCOC(=O)CSc1nc(-c2ccc3c(c2)OCO3)ccc1C#N | i | 25µM* | -10% | i | -20% | -24%
CCOc1cc2c(C#N)c(N3CCCCC3)nc(N)c2c(N)n1 | i | 25µM* | 9% | ? | 13% | -3%
O=C1OC(Sc2ccccc2)(c2ccccc2)c2ccccc21 (stereo not given) | i | 1% | 14% | i | 11µM* | /
O=C(c1ccccc1)c1ccc(C(=O)N2CCN(c3ccccc3Cl)CC2)cc1 | i | 0% | 1% | ? | 11µM* | 0%
CCc1nc(NCCC(C)C)c(C#N)c2c1CCCC2 | i | 16µM* | -3% | i | 1% | -3%
SMILES | Abeta rescue | ClpP mod | aSyn rescue | FUS yeast rescue | TDP43 rescue | Mm-Cpn inhibitor
COc1ccccc1CNC(=O)CCC1N=C2c3ccccc3N=C(SCC(=O)NCCc3ccc(OC)c(OC)c3)N2C1=O (stereo not given) | i | 25% | / | i | -12% | /
COc1ccc(-c2ccc([C@H]3[C@H]4C=CC[C@@H](C)[C@@H]4C(=O)N3Cc3ccccc3)c(F)c2)cc1C | i | 25µM* | 3% | i | 2% | -3%
COc1ccc(NC(=O)CCS(=O)(=O)c2nc(-c3ccc4c(c3)OCO4)cc(C(F)(F)F)n2)cc1 | i | 3% | / | i | ? | /
Cc1ccc(C(C)C)c2c1C(c1ccc3c(c1)OCO3)CC(=O)O2 (stereo not given) | i | 0% | -20% | i | ? | -2%
O=S(=O)(c1ccccc1)c1nc(-c2cccs2)oc1NCC1CCCO1 (stereo not given) | i | 25µM* | -12% | i | -1% | 0%
CN(CC(=O)Nc1ccccc1)CC(=O)Nc1ccccc1Cl | i | 1% | 10% | i | 19% | 1%
O=C(Nc1ccccc1)c1ccccc1N=Cc1ccccc1O | i | 35µM* | 0% | i | 3% | -2%
Cc1cccc(Nc2nnc(SCC3CCCCO3)s2)c1 (stereo not given) | i | 0% | -10% | i | ? | 3%
CCCCCn1c(=O)[nH]c2cc(C(=O)NCCN3CCC(C)CC3)ccc2c1=O | i | -1% | 2% | i | -13% | -1%
Cc1ccc(NC(=O)CN2CCc3ccccc3C2)cc1S(=O)(=O)N(C)C | i | / | -4% | i | 8% | -3%
Nc1cccc2nsnc12 | i | / | -3% | i | -29% | -2%
C=Cc1ccc(Cn2nc(-c3ccccc3)ccc2=O)cc1 | i | -1% | ? | ? | 11µM* | 1%
CCOC(=O)N1CCC(NC(=O)CC(NS(=O)(=O)c2ccc(Cl)cc2)c2ccco2)CC1 (stereo not given) | i | 32µM* | ? | / | 9% | -1%
Fc1ccc(-n2cc(-c3ccccc3)c3c(NCCc4ccccc4)ncnc32)cc1 | i | 32µM* | / | i | ? | /
Cc1cc(C)[n+](C)c2ccccc12 | / | 4% | -1% | / | / | /
CCOc1cc(C(=O)Nc2ccc(-c3nc4ccccc4s3)cc2Cl)cc(OCC)c1OCC | i | 5% | / | i | 21%[9.22 µM] | /
Nc1c(C(=O)NC2CCCCC2)nsc1C(=O)OCC(=O)NC1CCCCC1 | i | 25µM* | 1% | i | 25% | -4%
O=C(c1cccc(Cl)c1)N1CCC(c2nc3ccccc3o2)CC1 | i | 1% | / | i | 13µM* | /
Cc1c[nH]c2cccc(-c3ccc(Cl)cc3Cl)c12 | / | / | / | i | / | /
C=CCC[C@H](Cc1ccc(F)cc1)C(=O)OC[C@@H](Cc1c[nH]c2ccccc12)NC(=O)[C@@H](CC=C)CC(=O)N[C@@H](CO)Cc1ccccc1 | i | -3% | 5% | i | -3% | -1%
CCCCNC(=S)N1CCC(Cc2ccccc2)CC1 | 18µM* | 1% | -9% | i | 11% | 1%
COC(=O)c1c(NC(=O)CSc2nnc3ccccn23)sc2c1CCC2 | i | 28µM* | 4% | i | 0% | 1%
